Methyltransferases: Primary Screen for Target Class Profiling of Small Molecule Inhibitors of Methyltransferases | purified enzyme, MTase-Glo SAH luminescence; active compounds read low | calls only at 40 µM | hit rate 3.9% among 25,000; call rule not given here
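Each enzyme was reacted with SAM and its substrate, with compounds tested once at 40 uM; SAH formed was read by MTase-Glo luminescence.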
* marks the source's active call; other numbers are inactive results; i = inactive; + = active, no number; ! = a repeat was not active. Only a selection was taken, and hits are over-represented in it overall. On the % scale 0 is the no-effect control and ±100 the full control effect.

SMILES	Methyltransferases
CCCCNC(=O)CCc1nnc2n(Cc3ccc(Cl)cc3)c(=O)c3ccccc3n12	i
CNc1cc2c(Nc3cccc(Br)c3)ncnc2cn1	+
O=C(NC1CC(c2nnc(CO)n2C2CC2)C1)c1ccc2c(c1)CCO2 (stereo unspecified)	i
c1ccc2c(CCNc3ccc(Nc4ccncc4)cc3)c[nH]c2c1	+
C=Cc1cc2oc(-c3ccc(O)c(F)c3)nc2cc1O	+
Cc1ccc(C)c(C(=O)Cn2nc3n(CC(C)C)c(=O)c4ccccc4n3c2=O)c1	i
COc1ccc(CN2C(=O)c3cc4ccccc4n3CC2(C)C(=O)NCCCOC(C)C)c(OC)c1 (stereo unspecified)	i
CC1CCN(C(c2ccc(F)cc2)c2ccc(C(C)C(=O)O)cc2-c2ccc(C(F)(F)F)cc2)CC1 (stereo unspecified)	+
O=S(=O)(c1ccccc1)c1nnn2c1nc(NCCc1ccccc1)c1cc(Cl)ccc12	i
COc1ccccc1OCCNCC(O)CCOc1cccc2[nH]c3ccccc3c12 (stereo unspecified)	+
N=C(N)SCCN	+
CN(C)S(=O)(=O)c1ccc(NC(=S)N2CCC(C(O)(c3ccccc3)c3ccccc3)CC2)cc1	i
COc1ccc(C(=O)N[C@@H]2CN(c3ncccn3)C[C@H]2CN(C)C)cn1	i
CC1(CO)CC[C@]2(C(=O)O[C@@H]3O[C@H](CO)[C@@H](O)[C@H](O)[C@H]3O)CC[C@]3(C)C(=CCC4[C@@]5(C)CC[C@H](O[C@@H]6O[C@H](C(=O)O)[C@@H](O)[C@H](O)[C@H]6O)C(C)(C)C5CC[C@]43C)C2C1 (stereo partly specified)	i
CCS(=O)(=O)N(Cc1cccnc1)c1cccc(-c2ccc(C#N)cc2)c1	i
Cc1ccc(CN2C(=O)CSc3c(c4ccccc4n3C)C2C(=O)NCCC(C)C)cc1 (stereo unspecified)	i
CC1(C(=O)NC2CCCCC2)Cn2nc(-c3cccs3)cc2C(=O)N1c1ccc(Cl)cc1 (stereo unspecified)	i
CC(=O)Nc1ccc(CN2CC[C@@H](c3ccc4c(c3)OCO4)[C@H](O)C2)cc1	i
CC1(C)C[C@H](NCc2ccc(CO)o2)[C@@]2(CCC(=O)N3CCOCC3)CC[C@](C)(O)C[C@@H]12	i
CC1(C(=O)NCc2ccc(F)cc2)Cn2cnc(C(=O)NC3CCCCC3)c2C(=O)N1C1CC1 (stereo unspecified)	i
N[C@@H](Cc1c[nH]c2ccccc12)C(=O)O	i
Cc1ccoc1C(=O)N1CC[C@@H]2CN(S(C)(=O)=O)[C@@H]2C1	i
COc1ccc([C@H]2CNC(=O)C2)cc1OC1CCCC1	i
OC[C@H]1O[C@@H](Oc2cc(O)cc(/C=C/c3ccc(O)cc3)c2)[C@H](O)[C@@H](O)[C@@H]1O	+!
COC(=O)C1=COC(OC2OC(CO)C(O)C(O)C2O)C2C1CC(OC(=O)C(O)CC(=O)O)C2C (stereo unspecified)	+
SMILES	Methyltransferases
COc1cc(C2Oc3c(OC)cc(/C=C/C(=O)OC4CC(O)(C(=O)O)CC(O)C4O)cc3C2CO)ccc1O (stereo unspecified)	+
C[S+](=O)([O-])NCCNC(=O)c1cccc(-c2ccsc2)c1	i
COc1ccc(NC(=O)c2ccc(C(=N)N(C)C)cc2)c(C(=O)Nc2ccc(Cl)cn2)c1	i
CCc1nc(CN2CCOC(c3ccc4cc(OC)ccc4c3)C2)no1 (stereo unspecified)	i
CC1=CC(=O)CC(C)(C)[C@@]1(O)/C=C/C(C)O[C@@H]1O[C@H](CO)[C@@H](O)[C@H](O)[C@H]1O (stereo partly specified)	i
Cc1ccc(C)c(N2C(=O)CSc3c(c4ccccc4n3C)C2C(=O)NCc2ccccc2)c1 (stereo unspecified)	i
O=C(COc1ccccc1)NC1CCc2nnc(C3CC3)n2CC1 (stereo unspecified)	i
CNC(=O)[C@@H]1C[C@H](Oc2ccccc2)CN1S(=O)(=O)Cc1ccccc1F	i
COc1ccc2c(c1)CN(C1CCN(C)CC1)CC[C@H]1COC(=O)N21	i
COc1ccc(CCNc2nc3c(-c4ccccc4)nnn3c3ccccc23)cc1OC	i
COc1ccc(CN2C(=O)c3cc4ccccc4n3CC2(C)C(=O)NCc2ccccc2)cc1OC (stereo unspecified)	+
COc1ccccc1-c1ccc(C(=O)N2CCC(N[S+](=O)([O-])c3ccccc3)CC2)cc1	i
CN1C(=O)c2cc(C(=O)NCCCc3ccccc3)nn2CC1(C)C(=O)NC1CCCCCC1 (stereo unspecified)	i
COc1cccc(NC(=O)CN(C)S(=O)(=O)c2ccc3[nH]c4c(c3c2)CCCC4)c1	i
CC(C)c1cc2c(c(O)c1O)[C@@]13CCCC(C)(C)C1[C@@H](O)[C@@H]2OC3=O (stereo partly specified)	+
CCc1nc2c(NC(=O)c3ccc(F)c(Cl)c3)cccn2n1	i
Cc1nc(N=Nc2cc(S(=O)(=O)O)c3cc([N+](=O)[O-])cc(S(=O)(=O)O)c3c2)c(COP(=O)(O)O)c(C=O)c1O	+
Cc1cccc(CC(=O)N[C@@H]2CN(c3ccncn3)C[C@H]2CO)c1	i
O=C(CCCn1ccc2cc(S(=O)(=O)N3CCCC3)ccc21)NCc1cccs1	i
NC(=NCCCCCCN=C(N)/N=C(\N)Nc1ccc(Cl)cc1)/N=C(\N)Nc1ccc(Cl)cc1	+
C[C@@H](OC(=O)/C=C/c1ccc(O)cc1)C1=C[C@]2(C=C[C@@H]3C(C(=O)O)=CO[C@@H](O[C@@H]4O[C@H](CO[C@@H]5O[C@H](CO)[C@@H](O)[C@H](O)[C@H]5O)[C@@H](O)[C@H](O)[C@H]4O)[C@@H]32)OC1=O	i
COCCN1C(=O)c2cc(-c3ccccc3)nn2CC1(C)C(=O)NCc1ccccc1OC (stereo unspecified)	i
CN(C)c1ccc(C(=O)NC[C@H]2O[C@@H](CO)[C@@H](O)[C@H]2N(C)CCc2ccccc2)cc1	i
Cc1cc(C)c(NC(=O)CN(C)S(=O)(=O)c2ccc3[nH]c4c(c3c2)CCCC4)c(C)c1	i
CC1(C(=O)NC2CCCCCCC2)Cn2c(ccc2-c2ccco2)C(=O)N1CCN1CCCCCC1 (stereo unspecified)	i
SMILES	Methyltransferases
CC(C)Cn1c(=O)c2ccc(C(=O)NC(C)C)cc2n2c(=O)n(C)nc12	i
CN(CCc1ccc(Nc2ncc(-c3cccnc3)s2)cc1)Cc1ccccc1	+
Cc1ccccc1Cn1nc2n(CCCOC(C)C)c(=O)c3ccccc3n2c1=O	i
Cc1ccc(S(=O)(=O)c2nnn3c2nc(NCCCN2CCCC2=O)c2cc(Cl)ccc23)cc1C	i
Nc1ncnc2c1c(-c1cccc(OCc3ccccc3)c1)cn2C1CC(CN2CCC2)C1 (stereo unspecified)	+
CCNC(=O)[C@@H]1C[C@H](NC(C)=O)CN1C1CCN(c2ccc(C)cc2)CC1	i
CCN1C(=O)c2c(C(=O)NCc3ccccc3OC)ncn2CC1(C)C(=O)NC1CCCC1 (stereo unspecified)	i
CN1C(=O)c2cc(C(=O)N3CCC(Cc4ccccc4)CC3)nn2CC1(C)C(=O)NCc1ccccc1 (stereo unspecified)	i
CC1(C(=O)NC2CCCCC2)Cn2c(nc3ccccc32)C(=O)N1Cc1ccc(Cl)cc1 (stereo unspecified)	i
C[N+]1(CC2COC(c3ccccc3)(c3ccccc3)O2)CCCCC1 (stereo unspecified)	i
O=C(O)COCCN1CCN(C(c2ccccc2)c2ccc(Cl)cc2)CC1 (stereo unspecified)	i
Nc1nc(N)c2nc(CNc3ccc(C(=O)NC(CCC(=O)O)C(=O)O)cc3)cnc2n1 (stereo unspecified)	i
Cn1c(=O)n(C)c2cc(S(=O)(=O)N(Cc3ccccc3)C(=O)C3CCCCC3)ccc21	i
CCCCN1C(=O)c2ccc(-c3ccco3)n2CC1(C)C(=O)NC1CCCCCC1 (stereo unspecified)	i
N=C(N)SCCc1cnc[nH]1	i
CC1(C)CCCC2(C)C1C(O)C=C(CO)C2(O)CO (stereo unspecified)	i
